# PubChem BioAssay
# “And” between values parts separate entries of the source, which are not always exact repeats. Identical values can stand only once. The source made the active and inactive calls. Unless noted, the rule behind the calls is not given here.
# Assays:
# [1] = P. berghei load reduction in hepatocytes – cell-based, HepG2, luciferase luminescence, HepG2 viability, primary screen (AID 624349; in the data active = parasite load remaining mostly below about 12%, no sharp cut-off; inactive = mostly above about 10%;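 note: 100% = mean of DMSO negative control wells on the same plate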); conditions: P. berghei liver stage in HepG2, luciferase luminescence, concentration not given here; parasite load remaining: stronger effect = lower value; viability: measured here: HepG2 viability without parasites
# [2] = signal quenchers or enhancers, Cy5 substrate/SSB – biochemical, NIH Clinical Collection, E. coli SSB, artefact control for HCV NS3 helicase inhibitor project (AID 743268); conditions: Cy5-oligo bound E. coli SSB, fluorescence interference
# [3] = system: Hepatitis C virus NS3 helicase; assay: blockers of NS3h binding to DNA – biochemical, fluorescence polarization, NIH Clinical Collection, primary screen (AID 743270); conditions: NS3 helicase binding to Cy5-dT15 DNA, stronger effect = higher value, concentration not given here
# [4] = biological target: Single-stranded DNA-binding protein (Escherichia coli (strain K12)) (UniProt P0AGE0); assay: SSB-ssDNA binding inhibitors – biochemical, fluorescence polarization, NIH Clinical Collection, counter-screen for HCV NS3 helicase inhibitor project (AID 743271; in the data active = inhibition above about 28%); conditions: E. coli SSB-DNA binding, stronger effect = higher value, concentration not given here
# [5] = compounds distorting NS3 helicase fluorescence signal – biochemical, NIH Clinical Collection, artefact control for HCV NS3 helicase inhibitor project (AID 743272); conditions: fluorescence interference counterscreen, HCV NS3 helicase assay; stronger effect = lower value;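 note: HCV NS3 helicase with a Cy5 labelled single stranded DNA probe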
# [6] = system: Neuropilin-2 / VEGF-C interaction (human); assay: small molecules blocking Neuropilin-2/VEGF-C interaction – biochemical, microplate binding format, z-score (AID 743281); conditions: microplate NRP2/VEGF-C binding assay; stronger effect = lower value
# [7] = modulation of C. elegans fzo-1 (AID 1259413);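 note: fzo-1 mutant C. elegans worms in liquid wells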; conditions: C. elegans fzo-1 modulator screen, mean read-out; stronger effect = higher value
# [8] = EMT-state selective cytotoxicity in co-culture – imaging, PC-3E GFP, TEM4-18 mCherry, primary screen (AID 1345086;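 active = compounds killing one labelled cell type while sparing the other, by normalised counts and ratio limits, not self-fluorescent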;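 for all read-outs here: cells exposed to compound for 72 h before imaging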;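 for red/green cell ratio (normalised): normalised mesenchymal count divided by normalised epithelial count so high means epithelial killing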); conditions: PC-3E GFP / TEM4-18 mCherry co-culture, imaging cell counts, at 1 µM; for red/green cell ratio (normalised): actives lie on both sides, counts scaled to control wells, 1 = unselective
# [9] = viability loss with induced miR-34 in A549 – imaging, A549 dox-inducible miR-34, nuclei and caspase counts, primary screen (AID 1347080;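 active = compounds whose cell count with miR-34 switched on is under 0.7 times the count with it off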); conditions: A549 miR-34 inducible, Hoechst nuclei count, 48 h
# [10] = galactose survival enhancers in mitochondrial complex I cybrids – cell-based, galactose medium, ATP luminescence, primary screen (AID 1645843;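 active = z-score of at least 1.8 in each of two replicates, scored against plate mean and spread of sample wells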;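 note: positive z means more ATP and so rescue of galactose-driven cybrid death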); conditions: complex I mutant cybrid cells, 72 h, stronger effect = higher value
# [11] = measured here: epithelial PC-3E GFP cell survival
# [12] = measured here: mesenchymal TEM4-18 mCherry cell survival
# [13] = stronger effect = lower value, cell number ratio, induced over uninduced
# [14] = measured here: relative caspase fold change +Dox/-Dox
# [15] = measured here: total cells with miR-34 induction, stronger effect = lower value
# [16] = measured here: total cells without miR-34 induction
smiles,measurement,setting,value
Cc1c(O)c(=O)ccn1C,parasite load remaining,[1],103% (inactive)
same,viability,[1],77.2%
same,fluorescence ratio,[2],0.96 (inactive)
same,inhibition,[3],1.98% (inactive)
same,inhibition,[4],6.83% (inactive)
same,fluorescence ratio,[5],0.92 (inactive)
same,z-score,[6],-1.2 (inactive)
same,mean signal,[7],235 (inactive)
same,red/green cell ratio (normalised),[8],0.89 (inactive)
same,normalised cell number,[8]; [11],1.06
same,normalised cell number,[8]; [12],0.95
same,fold change,[9]; [13],0.87 (inactive) and 0.909 (inactive)
same,fold change,[9]; [14],0.877 and 1.84
same,cell count,[9]; [15],8280 and 9190
same,cell count,[9]; [16],9520 and 10100
same,z-score,[10],0.65 (inactive)
C[C@@H]1C[C@H]2[C@@H]3CCC4=CC(=O)C=CC4(C)[C@@]3(F)[C@@H](O)CC2(C)[C@@]1(O)C(=O)CO (some centres not stated),mean signal,[7],285 (inactive)
CC(=O)N1CCN(c2ccc(OC[C@H]3CO[C@](Cn4ccnc4)(c4ccc(Cl)cc4Cl)O3)cc2)CC1,fluorescence ratio,[2],0.93 (inactive)
same,inhibition,[3],4.36% (inactive)
same,inhibition,[4],13.8% (inactive)
same,fluorescence ratio,[5],0.91 (inactive)
same,z-score,[6],0.168 (inactive)
same,mean signal,[7],283 (inactive)
same,z-score,[10],-1.2 (inactive) and -0.985 (inactive) and -1.05 (inactive)
CC[C@@H]1C(=O)OC[C@@H]1Cc1cncn1C,fluorescence ratio,[2],0.93 (inactive)
same,inhibition,[3],-5.94% (inactive)
same,inhibition,[4],1.44% (inactive)
same,fluorescence ratio,[5],0.86 (inactive)
same,z-score,[6],-0.47 (inactive)
same,mean signal,[7],280 (inactive)
CC(C)N=c1cc2n(-c3ccc(Cl)cc3)c3ccccc3nc-2cc1Nc1ccc(Cl)cc1,fluorescence ratio,[2],0.94 (inactive)
same,inhibition,[3],8.52% (inactive)
same,inhibition,[4],6.69% (inactive)
same,fluorescence ratio,[5],0.96 (inactive)
same,z-score,[6],1.38 (inactive)
same,mean signal,[7],220 (inactive)
same,red/green cell ratio (normalised),[8],0.91 (inactive)
same,normalised cell number,[8]; [11],0.92
same,normalised cell number,[8]; [12],0.84
same,z-score,[10],-1.15 (inactive)
CC[C@]1(O)CC2CN(CCc3c([nH]c4ccccc34)[C@@](C(=O)OC)(c3cc4c(cc3OC)N(C)[C@H]3[C@@](O)(C(N)=O)[C@H](O)[C@]5(CC)C=CCN6CC[C@]43[C@@H]65)C2)C1 (some centres not stated),parasite load remaining,[1],65.1% (inactive)
same,viability,[1],135%
same,fluorescence ratio,[2],0.91 (inactive)
same,inhibition,[3],-6.33% (inactive)
same,inhibition,[4],1.18% (inactive)
same,fluorescence ratio,[5],0.91 (inactive)
same,outcome,[6],inactive
same,mean signal,[7],260 (inactive)
COc1cc([C@@H]2c3cc4c(cc3[C@@H](O[C@@H]3O[C@@H]5CO[C@@H](C)O[C@H]5[C@H](O)[C@H]3O)[C@H]3COC(=O)[C@H]23)OCO4)cc(OC)c1O,parasite load remaining,[1],189% (inactive) and 77.5% (inactive) and 87.8% (inactive)
same,viability,[1],114% and 71.8% and 103%
same,fluorescence ratio,[2],1.02 (inactive)
same,inhibition,[3],0.66% (inactive)
same,inhibition,[4],2.76% (inactive)
same,fluorescence ratio,[5],1.01 (inactive)
same,z-score,[6],-1.12 (inactive)
same,mean signal,[7],267 (inactive)
same,fold change,[9]; [13],0.888 (inactive) and 1.07 (inactive)
same,fold change,[9]; [14],1.6 and 0.504
same,cell count,[9]; [15],2840 and 3400
same,cell count,[9]; [16],3200 and 3170
same,z-score,[10],-2.08 (inactive)
C#C[C@]1(O)CC[C@H]2[C@@H]3CCC4=Cc5oncc5CC4(C)[C@H]3CCC21C (some centres not stated),mean signal,[7],250 (inactive)
same,fold change,[9]; [13],0.894 (inactive)
same,fold change,[9]; [14],1.79
same,cell count,[9]; [15],7310
same,cell count,[9]; [16],8170
same,z-score,[10],-0.725 (inactive)
COc1cccc2c1C(=O)c1c(O)c3c(c(O)c1C2=O)C[C@@](O)(C(=O)CO)C[C@@H]3O[C@H]1C[C@H](N)[C@@H](O)[C@H](C)O1,parasite load remaining,[1],-0.12% (inactive)
same,viability,[1],25.2%
same,fluorescence ratio,[2],0.11 (active)
same,inhibition,[3],4.36% (inactive)
same,inhibition,[4],17.6% (inactive)
same,fluorescence ratio,[5],0.41 (active)
same,z-score,[6],-0.603 (inactive)
same,mean signal,[7],274 (inactive)
same,red/green cell ratio (normalised),[8],2.46 (active)
same,normalised cell number,[8]; [11],0.19
same,normalised cell number,[8]; [12],0.46
CN1[C@@H](CC(=O)c2ccccc2)CCC[C@H]1C[C@H](O)c1ccccc1,parasite load remaining,[1],59.5% (inactive) and 70.7% (inactive) and 71% (inactive)
same,viability,[1],108% and 77.1% and 78.1%
same,fluorescence ratio,[2],1.03 (inactive)
same,inhibition,[3],0.4% (inactive)
same,inhibition,[4],-0.1% (inactive)
same,fluorescence ratio,[5],1.03 (inactive)
same,z-score,[6],-0.358 (inactive)
same,mean signal,[7],245 (inactive)
same,fold change,[9]; [13],1.06 (inactive) and 0.859 (inactive) and 0.83 (inactive)
same,fold change,[9]; [14],0.866 and 1.18 and 1.23
same,cell count,[9]; [15],11200 and 9030 and 8370
same,cell count,[9]; [16],10500 and 10100
same,z-score,[10],-0.54 (inactive) and -0.495 (inactive)
COc1cccc2c1C(=O)c1c(O)c3c(c(O)c1C2=O)C[C@@](O)(C(C)=O)C[C@@H]3OC1CC(N)C(O)C(C)O1 (some centres not stated),parasite load remaining,[1],-2.09% (inactive) and 8.79% (inactive)
same,viability,[1],1.35% and 23.3%
same,fluorescence ratio,[2],1.07 (inactive)
same,inhibition,[3],6.82% (inactive)
same,inhibition,[4],3.34% (inactive)
same,fluorescence ratio,[5],0.55 (active)
same,mean signal,[7],273 (inactive)
same,fold change,[9]; [13],1.08 (inactive) and 1.04 (inactive)
same,fold change,[9]; [14],0.669 and 0.978
same,cell count,[9]; [15],1690 and 2610
same,cell count,[9]; [16],1560 and 2520
same,z-score,[10],-1.5 (inactive) and -0.935 (inactive)
C[C@H]1O[C@@H](O[C@H]2[C@@H](O)C[C@H](O[C@H]3[C@@H](O)C[C@H](O[C@H]4CCC5(C)[C@H](CC[C@@H]6[C@@H]5C[C@@H](O)C5(C)C(C7=CC(=O)OC7)CCC65O)C4)O[C@@H]3C)O[C@@H]2C)C[C@H](O)[C@@H]1O (some centres not stated),mean signal,[7],250 (inactive)
CC[C@]1(O)CC2CN(CCc3c([nH]c4ccccc34)[C@@](C(=O)OC)(c3cc4c(cc3OC)N(C=O)[C@H]3[C@@](O)(C(=O)OC)[C@H](OC(C)=O)[C@]5(CC)C=CCN6CC[C@]43[C@@H]65)C2)C1 (some centres not stated),parasite load remaining,[1],70.4% (inactive) and 43.2% (inactive)
same,viability,[1],103% and 123%
same,fluorescence ratio,[2],0.94 (inactive)
same,inhibition,[3],-2.84% (inactive)
same,inhibition,[4],0.39% (inactive)
same,fluorescence ratio,[5],0.92 (inactive)
same,outcome,[6],inactive
same,mean signal,[7],261 (inactive)
same,red/green cell ratio (normalised),[8],0.69 (inactive)
same,normalised cell number,[8]; [11],0.19
same,normalised cell number,[8]; [12],0.13
same,fold change,[9]; [13],0.983 (inactive)
same,fold change,[9]; [14],2.57
same,cell count,[9]; [15],1600
same,cell count,[9]; [16],1630
CC(=O)OC1C([N+]2(C)CCCCC2)C[C@H]2C3CC[C@H]4C[C@H](OC(C)=O)C([N+]5(C)CCCCC5)CC4(C)[C@H]3CCC12C (some centres not stated),parasite load remaining,[1],86.3% (inactive)
same,viability,[1],68.8%
same,fluorescence ratio,[2],0.94 (inactive)
same,inhibition,[3],-0.4% (inactive)
same,inhibition,[4],11.4% (inactive)
same,fluorescence ratio,[5],0.71 (active)
same,outcome,[6],inactive
same,mean signal,[7],283 (inactive)
CO[C@H]1C=CO[C@@]2(C)Oc3c(C)c(O)c4c(O)c(c5c(c4c3C2=O)NC2(CCN(CC(C)C)CC2)N=5)=NC(=O)/C(C)=C\C=C/[C@H](C)[C@H](O)[C@@H](C)[C@@H](O)[C@@H](C)[C@H](OC(C)=O)[C@@H]1C,mean signal,[7],242 (inactive)
CCCCC(=O)O[C@H]1CC[C@H]2[C@@H]3CCc4cc(O)ccc4[C@H]3CCC12C (some centres not stated),mean signal,[7],242 (inactive)
Cc1sc(N)c(C(=O)c2cccc(C(F)(F)F)c2)c1C,parasite load remaining,[1],28.2% (inactive)
same,viability,[1],69.8%
same,fluorescence ratio,[2],0.94 (inactive)
same,inhibition,[3],-3.71% (inactive)
same,inhibition,[4],-1.97% (inactive)
same,fluorescence ratio,[5],0.97 (inactive)
same,z-score,[6],0.715 (inactive)
same,mean signal,[7],276 (inactive)
same,fold change,[9]; [13],0.904 (inactive) and 0.931 (inactive)
same,fold change,[9]; [14],0.769 and 0.712
same,cell count,[9]; [15],8250 and 8560
same,cell count,[9]; [16],9130 and 9190
same,z-score,[10],1.27 (inactive) and 1.38 (inactive)
